Here are results for 39 sequences from doi:10.1101/2024.03.05.583629.

The test deals with pT7_6His-AlfaTag-HOXD13 (human, UniProt P35453 263-343). The test can be described thus: PADIT-seq. The note with it: dsDNA, one strand shown.
Chain of pT7_6His-AlfaTag-HOXD13 (P35453 263-343): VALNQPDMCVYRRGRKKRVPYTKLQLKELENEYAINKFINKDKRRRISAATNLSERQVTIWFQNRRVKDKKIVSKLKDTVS
“CTCGAGGATATCAAGATCTGGCCTCGGCCTTTTAGCTGGAACCTCTAGCTAGCCGACTCACTATAGGGATAATCGCCCTGAGCAAAGACC” yielded a binding signal of -0.366 ± 0.11 log2FC.
For “CTCGAGGATATCAAGATCTGGCCTCGGCAGTTTAAAAGGAACCTCTAGCTAGCCGACTCACTATAGGGATAATCGCCCTGAGCAAAGACC” the value was 2.23 ± 0.0764 log2FC; for “CTCGAGGATATCAAGATCTGGCCTCGGCCGCCCACTTGGAACCTCTAGCTAGCCGACTCACTATAGGGATAATCGCCCTGAGCAAAGACC”, -0.908 ± 0.133 log2FC; for “CTCGAGGATATCAAGATCTGGCCTCGGCATTTTAATAGGAACCTCTAGCTAGCCGACTCACTATAGGGATAATCGCCCTGAGCAAAGACC”, 2.83 ± 0.073 log2FC.
For “CTCGAGGATATCAAGATCTGGCCTCGGCGCGTGGTTAGGAACCTCTAGCTAGCCGACTCACTATAGGGATAATCGCCCTGAGCAAAGACC” the value was -0.958 ± 0.117 log2FC.
Next, “CTCGAGGATATCAAGATCTGGCCTCGGCAGCCCACGCGGAACCTCTAGCTAGCCGACTCACTATAGGGATAATCGCCCTGAGCAAAGACC”: -0.926 ± 0.109 log2FC; “CTCGAGGATATCAAGATCTGGCCTCGGCGCGGTAAAAGGAACCTCTAGCTAGCCGACTCACTATAGGGATAATCGCCCTGAGCAAAGACC”: 0.513 ± 0.0756 log2FC.
The sequence “CTCGAGGATATCAAGATCTGGCCTCGGCATCTTAAAAGGAACCTCTAGCTAGCCGACTCACTATAGGGATAATCGCCCTGAGCAAAGACC” yielded a binding signal of 1.62 ± 0.0869 log2FC.
Next, “CTCGAGGATATCAAGATCTGGCCTCGGCGAATGGGCGGGAACCTCTAGCTAGCCGACTCACTATAGGGATAATCGCCCTGAGCAAAGACC”: -0.762 ± 0.106 log2FC; “CTCGAGGATATCAAGATCTGGCCTCGGCGCGTGGACTGGAACCTCTAGCTAGCCGACTCACTATAGGGATAATCGCCCTGAGCAAAGACC”: -0.334 ± 0.121 log2FC; “CTCGAGGATATCAAGATCTGGCCTCGGCGTTTTAAGTGGAACCTCTAGCTAGCCGACTCACTATAGGGATAATCGCCCTGAGCAAAGACC”: 0.876 ± 0.107 log2FC.
In the case of “CTCGAGGATATCAAGATCTGGCCTCGGCTGTTGGGCGGGAACCTCTAGCTAGCCGACTCACTATAGGGATAATCGCCCTGAGCAAAGACC”, the binding signal is -1.03 ± 0.1 log2FC.
For “CTCGAGGATATCAAGATCTGGCCTCGGCGCGACAGCGGGAACCTCTAGCTAGCCGACTCACTATAGGGATAATCGCCCTGAGCAAAGACC” the value was -1.04 ± 0.131 log2FC; for “CTCGAGGATATCAAGATCTGGCCTCGGCAGTTGGGCGGGAACCTCTAGCTAGCCGACTCACTATAGGGATAATCGCCCTGAGCAAAGACC”, -0.843 ± 0.104 log2FC.
“CTCGAGGATATCAAGATCTGGCCTCGGCGCGCTTGCGGGAACCTCTAGCTAGCCGACTCACTATAGGGATAATCGCCCTGAGCAAAGACC”: the binding signal was -0.651 ± 0.137 log2FC.
For “CTCGAGGATATCAAGATCTGGCCTCGGCTCCCCACGCGGAACCTCTAGCTAGCCGACTCACTATAGGGATAATCGCCCTGAGCAAAGACC” the value was -0.217 ± 0.124 log2FC; for “CTCGAGGATATCAAGATCTGGCCTCGGCCATTGGGCGGGAACCTCTAGCTAGCCGACTCACTATAGGGATAATCGCCCTGAGCAAAGACC”, -0.505 ± 0.104 log2FC.
For “CTCGAGGATATCAAGATCTGGCCTCGGCCGCCCATTCGGAACCTCTAGCTAGCCGACTCACTATAGGGATAATCGCCCTGAGCAAAGACC” the value was -0.894 ± 0.121 log2FC; for “CTCGAGGATATCAAGATCTGGCCTCGGCGCGTGGATAGGAACCTCTAGCTAGCCGACTCACTATAGGGATAATCGCCCTGAGCAAAGACC”, -0.997 ± 0.122 log2FC; for “CTCGAGGATATCAAGATCTGGCCTCGGCATTTTATATGGAACCTCTAGCTAGCCGACTCACTATAGGGATAATCGCCCTGAGCAAAGACC”, 3.31 ± 0.0819 log2FC.
With “CTCGAGGATATCAAGATCTGGCCTCGGCTAATGGGCGGGAACCTCTAGCTAGCCGACTCACTATAGGGATAATCGCCCTGAGCAAAGACC”, the binding signal stood at 0.254 ± 0.0964 log2FC.
For “CTCGAGGATATCAAGATCTGGCCTCGGCGCGTGGAATGGAACCTCTAGCTAGCCGACTCACTATAGGGATAATCGCCCTGAGCAAAGACC” the value was -0.959 ± 0.133 log2FC; for “CTCGAGGATATCAAGATCTGGCCTCGGCCGCCCACTAGGAACCTCTAGCTAGCCGACTCACTATAGGGATAATCGCCCTGAGCAAAGACC”, -0.944 ± 0.114 log2FC; for “CTCGAGGATATCAAGATCTGGCCTCGGCGCGGGGGCGGGAACCTCTAGCTAGCCGACTCACTATAGGGATAATCGCCCTGAGCAAAGACC”, -0.903 ± 0.133 log2FC.
Next, “CTCGAGGATATCAAGATCTGGCCTCGGCTAGTGGGCGGGAACCTCTAGCTAGCCGACTCACTATAGGGATAATCGCCCTGAGCAAAGACC”: -0.725 ± 0.112 log2FC.
For “CTCGAGGATATCAAGATCTGGCCTCGGCGCGGGCGCGGGAACCTCTAGCTAGCCGACTCACTATAGGGATAATCGCCCTGAGCAAAGACC” the value was -1.05 ± 0.132 log2FC; for “CTCGAGGATATCAAGATCTGGCCTCGGCTTTTTACAGGGAACCTCTAGCTAGCCGACTCACTATAGGGATAATCGCCCTGAGCAAAGACC”, 3.18 ± 0.0923 log2FC.
In turn, “CTCGAGGATATCAAGATCTGGCCTCGGCTCATGGGCGGGAACCTCTAGCTAGCCGACTCACTATAGGGATAATCGCCCTGAGCAAAGACC” yielded a binding signal of -1.04 ± 0.124 log2FC.
Next, “CTCGAGGATATCAAGATCTGGCCTCGGCGTCATAAAAGGAACCTCTAGCTAGCCGACTCACTATAGGGATAATCGCCCTGAGCAAAGACC”: 2.72 ± 0.0783 log2FC; “CTCGAGGATATCAAGATCTGGCCTCGGCATTTTATCTGGAACCTCTAGCTAGCCGACTCACTATAGGGATAATCGCCCTGAGCAAAGACC”: 0.909 ± 0.103 log2FC; “CTCGAGGATATCAAGATCTGGCCTCGGCTTTTTATCGGGAACCTCTAGCTAGCCGACTCACTATAGGGATAATCGCCCTGAGCAAAGACC”: 1.91 ± 0.0856 log2FC.
For “CTCGAGGATATCAAGATCTGGCCTCGGCGAGTGGGCGGGAACCTCTAGCTAGCCGACTCACTATAGGGATAATCGCCCTGAGCAAAGACC” the value was -0.602 ± 0.0984 log2FC; for “CTCGAGGATATCAAGATCTGGCCTCGGCCGCTTGCGCGGAACCTCTAGCTAGCCGACTCACTATAGGGATAATCGCCCTGAGCAAAGACC”, -0.985 ± 0.131 log2FC; for “CTCGAGGATATCAAGATCTGGCCTCGGCGCGTGGGTTGGAACCTCTAGCTAGCCGACTCACTATAGGGATAATCGCCCTGAGCAAAGACC”, -1.06 ± 0.134 log2FC.
Next, “CTCGAGGATATCAAGATCTGGCCTCGGCATTTGGGCGGGAACCTCTAGCTAGCCGACTCACTATAGGGATAATCGCCCTGAGCAAAGACC”: -0.941 ± 0.11 log2FC.
For the sequence “CTCGAGGATATCAAGATCTGGCCTCGGCGCCTTAAAAGGAACCTCTAGCTAGCCGACTCACTATAGGGATAATCGCCCTGAGCAAAGACC”, the binding signal was 0.578 ± 0.0742 log2FC.
For “CTCGAGGATATCAAGATCTGGCCTCGGCTTATTAAAAGGAACCTCTAGCTAGCCGACTCACTATAGGGATAATCGCCCTGAGCAAAGACC” the value was 3.06 ± 0.0807 log2FC; for “CTCGAGGATATCAAGATCTGGCCTCGGCGGAGTAAAAGGAACCTCTAGCTAGCCGACTCACTATAGGGATAATCGCCCTGAGCAAAGACC”, -0.327 ± 0.108 log2FC.
Next, “CTCGAGGATATCAAGATCTGGCCTCGGCGTATGGGCGGGAACCTCTAGCTAGCCGACTCACTATAGGGATAATCGCCCTGAGCAAAGACC”: -0.957 ± 0.105 log2FC.
